This is a sample that favours compounds with a hit; in the whole collection about 4.1% have one here.
Mtb FBA inh = inhibits M. tuberculosis FBA enzyme | purified M. tuberculosis FBA, fluorescence read-out | inhibition, % at 1 µM | AID 588726 | P9WQA3 | 360,000 compounds, 2.3% hits; in the data active = inhibition above about 27%
Mtb UGM inh = blocks M. tuberculosis UGM enzyme | P9WIQ1 | purified UGM, fluorescence polarization probe displacement | inhibition, % at 10 µM | 320,000 compounds, 0.06% hits | AID 504406; in the data active = inhibition above about 10%, passing the limit was not always enough
GDH-TPI counter = counter-screen for M. tuberculosis FBA inhibitors: GDH-TPI coupled enzymes. GDH-TPI coupled enzyme counterscreen, NADH absorbance. inhibition, % at 4.8 µM. 360,000 compounds, 1.2% hits; in the data active = inhibition above about 30%
Vc quorum ag = inducers of Vibrio cholerae quorum light production without autoinducers; 350,000 compounds, 0.16% hits; AID 588436; activation, % at 18.7 µM; V. cholerae BH1578 lux reporter, luminescence, 6 h; in the data active = activation mostly above about 9.7%, no sharp cut-off
RecA intein inh = inhibitors of M. tuberculosis RecA intein splicing; P9WHJ3; cell-free RecA intein splicing, fluorescence; inhibition, % (no concentration beside the values); 290,000 compounds, 0.75% hits; in the data active = inhibition above about 30%
Rv3671c protease = inhibits the M. tuberculosis serine protease Rv3671c; 320,000 compounds, 0.048% hits; P9WHR9; inhibition, % at 5.96 µM; in the data active = inhibition above about 38%;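 note: extracellular domain of Rv3671c used as enzyme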
Target sequence (P9WHR9 whole entry, looked up, the tested form may be a part): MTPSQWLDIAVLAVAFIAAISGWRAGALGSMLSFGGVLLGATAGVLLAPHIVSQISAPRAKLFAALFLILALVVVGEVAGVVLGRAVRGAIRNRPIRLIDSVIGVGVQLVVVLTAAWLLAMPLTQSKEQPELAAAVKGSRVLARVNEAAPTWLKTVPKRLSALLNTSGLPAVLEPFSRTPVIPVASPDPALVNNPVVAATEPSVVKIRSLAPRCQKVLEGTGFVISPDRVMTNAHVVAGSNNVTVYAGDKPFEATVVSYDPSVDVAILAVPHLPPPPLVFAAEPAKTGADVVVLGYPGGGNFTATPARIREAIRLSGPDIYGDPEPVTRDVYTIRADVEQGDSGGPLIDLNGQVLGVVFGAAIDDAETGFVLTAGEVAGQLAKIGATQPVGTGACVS
Numbers stand for hits; - = inactive; . = no result shown; + = active, no number.

SMILES	Mtb FBA inh	Mtb UGM inh	GDH-TPI counter	Vc quorum ag	RecA intein inh	Rv3671c protease
CCOP(=O)(OCC)c1nc(/C=C/c2ccccc2)oc1NCc1ccccc1	+	-	37	-	-	-
COc1cccc2[nH]c3c(=O)n(CCN(C)C)cnc3c12	117	-	-	-	-	-
O=C(CNC(=O)c1ccccc1)N/N=C/C=C/c1ccccc1	-	-	-	-	-	-
CC(/C=C/C=C/c1ccccc1)=N/NC(=O)CNc1ccc(C)cc1	-	-	33	-	-	-
COc1ccc(/C=N/NC(=S)NCc2ccccc2)cc1OC	-	-	-	-	-	-
COc1ccc(-c2cc(C(=O)Nc3ccc(S(=O)(=O)Nc4onc(C)c4C)cc3)c3ccccc3n2)cc1OC	-	-	41.8	-	-	-
COc1ccccc1C1C(C#N)=C(N)N(N(C)C)C2=C1C(=O)CC(C)(C)C2 (centres undefined)	-	-	-	-	-	-
CCCc1cc(=O)oc2c3c(cc(OCC(=O)N4CCC(C(=O)O)CC4)c12)OC(C)(C)CC3	+	.	-	-	.	.
COc1ccc(C(=O)CCN2CCN(c3ccc(OC)cc3)CC2)cc1	-	-	-	-	-	-
O=C(Nc1ccc(SC(F)F)cc1)c1ccc(F)cc1	-	-	-	-	-	-
COC(=O)c1ccc(S(=O)(=O)c2ccccc2)c(N)c1	121.4	-	-	-	-	-
COc1cc2c(cc1OC)-c1cc(Nc3ccc(C)cc3)nc(=O)n1CC2	-	-	-	-	-	-
O=[N+]([O-])c1cc(/C=N/n2cnnc2)ccc1N1CCCC1	-	-	36.9	-	-	-
Cc1cc(/C=C2\C(=N)N3N=C(CC(=O)N4CCOCC4)SC3=NC2=O)c(C)n1Cc1ccccc1	-	-	-	-	.	-
CN(C)c1nc(N)nc2c1ncn2C1OC(CO)CC1O (centres undefined)	-	.	.	.	.	.
CCN(C(=O)c1cc2c(=O)n3ccccc3nc2n1CCCOC)C1CCCCC1	118	-	-	-	-	-
C=CCNC(=O)CSc1nc2sc3c(c2c(=O)n1CCC)CCC3	-	-	-	-	-	-
CCOc1ccccc1-c1cnc(NC)cn1	+	.	-	-	.	.
CC(=O)N=c1c(C#N)cc2c(=O)n3ccccc3nc2n1CCCOC(C)C	+	-	-	-	-	-
COc1ccc(/C=N/N2CCN(c3ccccc3OC)CC2)cc1OC	-	-	-	-	-	-
CCOC(=O)c1cc(-c2ccc(/C=C3/C(=O)N(c4ccc(C(=O)O)cc4)N=C3C)o2)ccc1Cl	-	-	-	-	-	-
CCOc1ccc(NCC(=O)N/N=C/C=C/c2ccccc2)cc1	-	-	-	-	-	-
Cc1c(C(=O)N2CCOCC2)sc(NC(=O)c2ccc3c(c2)OCO3)c1C#N	-	-	45.3	-	-	-
CCc1cc(C(=O)O)c(NC(=O)/C=C/c2ccc(OC)cc2)s1	-	-	74	-	-	-
CCc1ccc(-c2cc(C)no2)cc1S(=O)(=O)Nc1ccccn1	-	-	-	-	-	-
SMILES	Mtb FBA inh	Mtb UGM inh	GDH-TPI counter	Vc quorum ag	RecA intein inh	Rv3671c protease
COCc1cc(C)n(CC(=O)N/N=C/c2ccc(-c3ccc(Cl)c(C(=O)O)c3)o2)c(=O)c1C#N	-	-	68.9	-	-	-
CCOc1cc(C(=S)N2CCN(C)CC2)ccc1OCC(=O)N1CCCC1	-	-	-	-	-	-
Cc1ccccc1CC(=O)N1CCCC1	-	-	-	-	-	-
COc1ccc2nc3oc(C(=O)N4CCN(c5cccc(Cl)c5)CC4)cc3cc2c1	-	-	-	-	-	-
Cc1cc(C)cc(Cn2ncc(Cl)c(Cl)c2=O)c1	.	-	.	.	56	-
Cc1ccc(NC(=O)c2cnn(-c3ccccc3)c2NC(=O)c2ccco2)cc1	181	-	-	-	-	-
Cc1cccc2c1-c1sc(C(=O)NCCCN3CCC(C)CC3)cc1CO2	+	-	-	-	-	-
Cc1nc(NC(=O)/C=C/c2ccco2)sc1C	-	-	31.8	-	-	-
CC(C)n1c(CN(C)c2ccccc2)nc2ccccc21	-	-	-	-	-	-
Fc1ccc(Oc2nc(-c3ccccc3)nnc2C(F)(F)F)cc1	-	-	-	-	62.0	-
Cc1nn(-c2ccccc2)c2sc(C(=O)OCc3nnc(-c4ccccc4)o3)cc12	-	-	-	22.2	-	-
COc1cc(/C=N/NC(=O)C(=O)NCc2ccco2)cc(Cl)c1O	-	-	36.4	-	-	-

Screens deposited in PubChem by several laboratories.
